Data reported in ChEMBL document CHEMBL4513216, “Probing the Open Global Health Chemical Diversity Library for Multistage-Active Starting Points for Next-Generation Antimalarials” (ACS Infect Dis, 2020).
Screen size: about 68,000 compounds; about 2,700 (4%) showed an effect of 50% or more. For the sample, strong results were picked, then their nearest neighbours and some compounds at random.

Test system: Plasmodium berghei
Assay: Screen against P. berghei liver stage (PbLuc), transformed with Luciferase, at 2uM
Assay type: functional, HepG2
Conditions: tested at 2 uM

SMILES | INHIBITION
O=C(Nc1cn[nH]c1)c1ccc(O)nc1 | 45.75%
Cn1c(C(F)(F)F)nn(CCNC(=O)Nc2ccccc2F)c1=O | 37.87%
NC1CC(C(F)(F)F)=NC=C1c1ccccc1 (stereo not given) | 25.93%
Cc1ccc(S(=O)(=O)Cc2noc([C@@H]3C[C@@H](O)CN3C)n2)cc1 | 32.59%
COCCN1CCCC1Cn1nc(C)cc1C (stereo not given) | 17.98%
CC(C)COCC1CN(Cc2cnn(C)c2)Cc2ncn(C)c21 (stereo not given) | 79.02%
Cc1cc(Cn2cc(C#N)c(=O)c3ccccc32)no1 | -0.45%
CN1CCN(C)C2(CCN(Cc3ccsc3)CC2)C1=O | 59.5%
CCn1nc(C)c(CN(CCOC)C(=O)c2cnc(C)nc2O)c1C | 48.68%
O=C(Cn1nc2c(cc1=O)CCCC2)NC(C(=O)O)c1ccccc1 (stereo not given) | 25.23%
Cc1nnsc1CN(C)C(=O)CN1CC2(CCNCC2)OC1=O | -7.96%
COc1ccc(C[C@H]2CN(C(=O)c3cnoc3)CC[C@@H]2OC)cc1 | -36.05%
CCN(CC)S(=O)(=O)c1csc(C(=O)N2CCC(C(N)=O)CC2)c1 | 14.27%
Cc1noc(C)c1CNCc1ccccc1N(C)C1CCN(C)CC1 | 50.46%
O=C(O)CN1CCC2(CCc3ccccc32)CC1 | -2.19%
CC(NCc1ccnc(OC2CCC2)c1)c1cnn(C)c1 (stereo not given) | 18.98%
O=C(NC1CC1)C1=CC2(CCN(CC3CC3)CC2)c2ccccc21 | 11.73%
Cc1nccn1-c1ccc(C(C)Nc2cnn(C)c(=O)c2Cl)cc1 (stereo not given) | 39.58%
Cn1nc(C(=O)N2CCCC(n3cncn3)C2)ccc1=O (stereo not given) | 8.06%
Cc1cc2n(n1)CCN(c1nc(N)nc3c1CCNCC3)C2 | 17.6%
O=C(NCC1CC1)C1CN(C(=O)Nc2ccccc2)CC12CCOCC2 (stereo not given) | -48.3%
CCCn1cc(-c2cc(-c3cnc(OC)nc3)c(C#N)c(N)n2)c(C)n1 | 38.61%
O=C(NCCn1cccn1)c1ccn(-c2cccc(F)c2)n1 | 64.16%
CN(c1ncc(S(N)(=O)=O)s1)C1CCC1 | 27.17%
CN(C(=O)c1cn(C)cn1)[C@@H]1CCC[C@@H](Oc2ccccc2)[C@@H]1O | 32.81%
CSc1ccc(-c2nc(CN3CCC(NC(C)=O)C3)c(C)o2)cc1 (stereo not given) | 52.77%
Cc1occc1-c1nc(NC2CCCC2)ncc1-c1ccccn1 | 11.97%

SMILES | INHIBITION
CCN(Cc1cccc(C(N)=O)c1)c1ccccc1 | 36.74%
CC(C)NC(=O)NCCCc1cccc(F)c1 | 78.96%
CN1C[C@@H](F)[C@@H](OCc2nc3ccccc3[nH]2)C1 | 40.83%
COc1ncccc1CNC(=O)NCCNS(C)(=O)=O | 6.3%
C[C@H]1C[C@H]2CN(S(=O)(=O)c3ccc(F)cc3)CC[C@H]2O1 | 47.42%
Cc1nc(C)n(CC(=O)N2CCc3ncc(Cl)cc3C2)n1 | 44.9%
CC1CN(Cc2nccn2C)CCN1c1ccc2nncn2n1 (stereo not given) | 3.9%
c1ccc(SCCN2CCN(CCn3cncn3)CC2)cc1 | 30.62%
Cc1nnc(SCCC(=O)N(C)Cc2ccc(Cl)s2)[nH]1 | 55.36%
CC(C)c1nc(C2CCCN2CC(=O)N2CCNC2=O)no1 (stereo not given) | 57.33%
N#CCCN(CCC#N)C(=O)CN(C1CC1)C1CCc2ccccc21 (stereo not given) | 12.84%
O=C(c1c(F)cc(Br)cc1F)N1CCc2cnccc21 | -62.99%
CCCn1cnnc1CN(C)C(=O)C1CCC(=O)N(C2CCCC2)C1 (stereo not given) | 31.35%
COc1ccccc1N1CCN(C(=O)COc2c(C)occc2=O)CC1 | -24.81%
Cc1ccccc1C(NC(=O)CCCS(C)(=O)=O)C(C)(C)C (stereo not given) | 33.22%
Fc1ccc(CN2CCO[C@H]3[C@H](OCc4ccncc4)CC[C@@H]32)cc1 | 4.54%
CCc1nc(C(=O)N2CCN(CC)CC2)nn1-c1ccccc1Cl | 13.24%
CC(NCCNS(=O)(=O)c1cccc(Cl)c1)C1CCOCC1 (stereo not given) | 53.16%
CCOc1ncccc1CNS(=O)(=O)c1ccc2c(c1)CCCC(=O)N2 | 20.35%
Nc1cc(CCC2CN(Cc3ccc4cc[nH]c4c3)CCO2)ccn1 (stereo not given) | 52.69%
CN(CC(C)(CO)CO)C(=O)Nc1cc(Cl)cc(Cl)c1 | -1.72%
O=C(NC1CCC1)C1CCC2(CN(C(=O)c3ccno3)C2)O1 (stereo not given) | 57.85%
CCc1ncc2c(n1)CN(Cc1nnc(C)o1)CC2 | 59.18%
O=C(c1cccn1Cc1cccs1)N1CCN(C2CC2)CC1 | -14.3%
CC(=O)N1CCCN(C(=O)c2cnc(OC(C)C)c(Cl)c2)CC1 | 31.51%
O=C(c1cc(=O)[nH]c(=O)[nH]1)N1CCCCC1c1nc2cc(F)ccc2[nH]1 (stereo not given) | -18.49%
Cc1ccc2c(c1)C1(CCN(C(N)=O)CC1)CN2C(=O)N(C)C | -22.42%

SMILES | INHIBITION
CC(C)N1CCOCC2(CCCN(C(=O)c3cncn3C)C2)C1 (stereo not given) | 9.1%
CCc1nc(C)sc1CNC1CCN(Cc2ccccc2)C1 (stereo not given) | 26.74%
CC(C)c1noc(CS(=O)(=O)CC(=O)NCCOc2ccccc2)n1 | -38.35%
COc1cccc2c1OCC(C(=O)NCCn1nc(C)c(Cl)c1C)C2 (stereo not given) | 24.36%
Nc1cc2c(nn1)CCN(C(=O)c1csc(-c3cccs3)n1)C2 | 38.67%
O=C1C[C@H]2[C@@H](CCN2C(=O)Cc2ccccc2)N1Cc1cccnc1 | 30.4%
Cc1nn(Cc2ccc(C(=O)NCCCN3CCOCC3)o2)c(C)c1Cl | 32.66%
CN(C)C(=O)c1nc2c(s1)CCCN2Cc1ccccc1 | -4.2%
Cc1cnc(N)c(C(=O)C2CCN(C(=O)c3ccccc3F)CC2)c1 | 21.37%
CC(Nc1cccc2c1OCCO2)C(=O)Nc1cccc(C#N)c1 (stereo not given) | 17.64%
COc1cccc(CN2CCCC3(CCN(C(=O)c4ccco4)C3)C2)c1 (stereo not given) | 8.37%
CCNC(c1cccnc1)c1ccc(F)c(C)c1 (stereo not given) | 1.61%
COc1nccc(N2CC[C@H](CO)[C@@H](O)C2)c1C#N | 5.38%
CCn1nc(C)cc1C(=O)N1CCC(Nc2ccc(C)nn2)CC1 | -7.05%
Cc1ccc(NC(C)(C)c2nnnn2-c2ccc(Cl)cc2)c(C)c1 | -0.62%
CNc1ncc(CN(C)C(=O)CCc2cc3n(n2)CCCNC3)cn1 | 20.76%
CN(C)c1cc(C(=O)N2CCCCC2Cn2cccn2)ccn1 (stereo not given) | -7.15%
Cc1nc2ccc(Cl)cn2c1CN1CCN(S(=O)(=O)N2CCCC2)CC1 | -21.9%
CCc1ccc(CN(C)C(=O)c2cnc3c(c2)nc(N)n3CC)nc1 | 17.5%
Cn1nc2c(cc1=O)CN(Cc1nc(-c3ccco3)no1)CC2 | -0.05%
Cc1noc(C)c1-c1cncc(C2CCCN2Cc2c[nH]cn2)n1 (stereo not given) | 28.23%
COc1ccc(CCCN2C(=O)O[C@@H]3CN(C4CCOCC4)C[C@@H]32)cc1 | 51.81%
CN(Cc1ccc(F)cc1)CC1(O)CCN(C(=O)c2cccs2)C1 (stereo not given) | -27.04%
Cc1ccc(CN(C(=O)NCC2CCCO2)C2CC2)o1 (stereo not given) | 57.85%
CCn1nc(C)c(C(C)NC(=O)c2cccc(NCC(=O)O)c2)c1C (stereo not given) | -6.64%
NC1CCC(Nc2nccc(CCC(F)(F)F)n2)CC1 (stereo not given) | 2.17%
CS(=O)(=O)Cc1nc(CN2CCC(C(F)(F)F)CC2)cs1 | 62.51%

SMILES | INHIBITION
CCC(CNC(=O)CCn1cncn1)N1CCc2ccccc2C1 (stereo not given) | 60%
CC(c1nnc(-c2cccs2)o1)N1CCc2cncnc2C1 (stereo not given) | -9.5%
Fc1cccc(Cl)c1CN1CCC(c2n[nH]c3ncccc23)CC1 | 53.65%
O=C(C1CN(c2ncc(F)cn2)CC12CCOCC2)N1CCOCC1 (stereo not given) | -45.73%
CC(O)(CNC(=O)NCc1cccc(-n2cncn2)c1)c1ccco1 (stereo not given) | -33.81%
O=C(C1COc2ccccc2C1)N(CCO)Cc1ccccc1 (stereo not given) | -49.31%
O=C(O)CC(NC(=O)CCCc1cccs1)c1ccc(F)cc1 (stereo not given) | 57.2%
COCC(=O)N1CCC(c2ccc(OC)cc2)C1 (stereo not given) | 56.21%
CC(C)Nc1ncnc2c1CCN(C(=O)[C@H]1CCCO1)CC2 | 35.89%
CC(C)c1nc(CN2CCCC2Cn2cncn2)no1 (stereo not given) | -13.92%
COc1ccc(-c2nc(C(=O)NCC3CCOC3)cs2)cc1OC (stereo not given) | 60.09%
CN(C)S(=O)(=O)N1CCC[C@]2(C[C@@H](Oc3ccccn3)CO2)C1 | 19.61%
CCN(C)C(=O)c1cccc(S(=O)(=O)NCCc2csc(N)n2)c1 | 67.22%
Cn1nc(C2CCCN(Cc3ccc(F)c(F)c3)C2)c2nccnc21 (stereo not given) | 38.65%
O=C(CCn1cccn1)N1CCC(C2CCN(c3ncccn3)CC2)C1 (stereo not given) | 52.08%
CC(=O)NCCCSC1CCN(c2ccccc2F)C1=O (stereo not given) | 75.22%
Cc1ccc(C2CCCCCN2CCNS(C)(=O)=O)o1 (stereo not given) | 48.21%
Cc1cc(C2CCCCN2C(=O)CN2C(=O)OC(C)(C)C2=O)no1 (stereo not given) | 13.51%
N[C@H]1CN(C(=O)c2ccc(Cl)cc2O)C[C@@H]1C1CC1 | -6.83%
COc1ccc(CN2CCc3ncnc(OC(C)C)c3CC2)cc1 | 10.69%
COC(=O)c1cc(C(=O)N2CCN(C)CC2)n(-c2ccccc2)n1 | 15.4%
CCN1CCN(c2ncc3c(=O)n(Cc4ccco4)ccc3n2)CC1 | -20.72%
CNS(=O)(=O)CCCn1nnc(-c2ccc(F)c(C)c2)n1 | 31.66%
c1ccc([C@@H]2CN(Cc3cccnc3)C[C@H]2c2cc[nH]n2)cc1 | 50.94%
